Pf Dd2 growth = Plasmodium falciparum Dd2 growth inhibition; P. falciparum Dd2 growth, SYBR Green, 72 h; Potency, µM (series often up to 28.9 µM), hits mostly inhibitors; 120,000 tested, 4.3% active; active means well fitted inhibition curve with a large enough effect; further: nearly all actives have a fitted effect of over 65% in size
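Readout: SYBR Green fluorescence, 485 nm excitation, 535 nm emission, after ~16 h lysis at 37C. Before that, Dd2-infected red cells (2.5% hematocrit) grew 72 h with compound, 29 uM top final concentration.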
Each line names hits and unclear results; the compound was inactive in the other large screens; ! = not active in a repeat. Only a selection was taken, and hits are over-represented in it overall.

CC(=O)N1CCN(C(=O)C2(C)CCc3cnc(Nc4ccccc4)nc32)CC1 (configuration not stated)	none
COc1cc2c(cc1OCc1ccc(Cl)cc1)N(Cc1ccccc1)CC21CCN(C(C)=O)CC1	none
O=C(NC1CCCCC1)c1ccc2c(c1)N(Cc1cccc(F)c1)C(=O)c1ccccc1S2	none
O=[S+]1([O-])CCCN1C1CCN([S+](=O)([O-])c2ccc(C(F)(F)F)cc2)CC1	none
C=CCNC(=O)[C@@H]1CCCN1[C@@H](C(=O)NC)c1ccccc1OC	none
COCCNC(=O)[C@H]1C[C@H](Oc2ccccc2)CN1C(=O)NCCc1ccccc1	none
Cc1c(C(=O)N2CC[C@@H]3[C@@H](CCC(=O)N3CCN)C2)[nH]c2ccccc12	none
O=C(NC1CC1)c1cc(-c2ccccc2C(F)(F)F)nc2onc(C3CCCN3)c12 (configuration not stated)	none
Brc1ccc(CN2CCC(c3nc4ccncc4[nH]3)C2)cc1 (configuration not stated)	Pf Dd2 growth 10µM!
CCNC(=O)N1[C@H]2CC[C@@H]1c1cnc(-c3ccccc3)nc1C2	none
O=C1NCC2(CCCN(C(=O)CCc3ccc(=O)[nH]n3)C2)O1 (configuration not stated)	none
C#C[C@H]1CN2CC[C@H]1C[C@@H]2CNC(=O)Nc1cccc(SC)c1	none
COc1cc(C)ccc1OCc1cc(C(=O)N(C)Cc2ncccc2C)no1	none
CNC(=O)N1CCC(C2CCN(C(=O)CCc3cccc(OC)c3)C2)CC1 (configuration not stated)	none
COc1ccccc1CN1CCc2c(n(CCOc3ccccc3)n(-c3ccccc3)c2=O)C1	none
CC(C)COc1ccc(C(=O)NCC2(N3CCN(C)CC3)CCCCC2)cc1	Pf Dd2 growth 10µM
Cc1ccccc1S(=O)(=O)N1CCCC(Cc2noc(-c3cnccn3)n2)C1 (configuration not stated)	none
CC(=O)N1CCCC2(C1)CN(C)c1ccc(C(=O)NCCc3ccccc3)cc12 (configuration not stated)	none
O=C1NCCCCCCN(S(=O)(=O)c2cccs2)[C@H]2CCC[C@@H]12	none
C=CCNC(=O)C1CCN(C(=O)N2CC3CC(C2)[C@H]2CCCC(=O)N2C3)CC1 (some centres not stated)	none
CCc1nnc(SCC(=O)Nc2ccc(OC)c(OC)c2)c2cc3occc3n12	none
CCC(=O)N1CCN(c2nc3c(s2)CC(C(=O)Nc2ccc(OC)c(F)c2)CC3)CC1 (configuration not stated)	none
O=C(c1ccccc1F)N1CCn2c(nnc2[C@@H]2C[C@@H](O)CN2Cc2cccnc2)C1	none
COCCNC(=O)[C@@H]1Cc2cn(Cc3cccnc3)c3cccc(c23)[C@H](CC(C)C)N1	Pf Dd2 growth 11µM
CCc1ccc(NC(=O)NCCc2noc(C)n2)cc1	none
CN1CCC2(CCC1=O)CN(C(=O)Cn1cccnc1=O)CCN2C (configuration not stated)	none
O=C(CC1CCN(C(=O)C2CCCC2)C1)N1CCOCC1 (configuration not stated)	none
O=C(c1ccoc1)N1CCCC(c2noc(COc3ccccc3)n2)C1 (configuration not stated)	none
O=C(NC1(C(F)(F)F)NC(=O)N(CCc2ccccc2)C1=O)c1ccc(Cl)cc1 (configuration not stated)	none
COc1cc2c(cc1OC)C(CNC(=O)CC(C)C)N(C(=O)Nc1cccc(F)c1)CC2 (configuration not stated)	none
CC(=O)N1CCN(C[C@@H]2C=C(C)[C@H](Cc3nnc(-c4cccnc4)o3)C[C@H]2C(C)C)CC1	Pf Dd2 growth 7.94µM
O=C(N[C@H](Cc1ccncc1)C1CC(O)C1)c1cccn1C1CC1 (some centres not stated)	none
O=C(C1CCCC1)N1CC2(CCCN(Cc3c[nH]c4ccccc34)C2)Cc2ccccc21 (configuration not stated)	Pf Dd2 growth 7.1µM
CC1=Nc2cc(C(=O)NC3CCCC3)ccc2Sc2ccc(C)cc21	none
O=C1CCN(S(=O)(=O)c2ccccc2)CCCN(C(=O)CN2CCOCC2)CCN1	none
COc1cc(/C=C(\C#N)c2nc3ccccc3[nH]2)ccc1OCc1ccc(F)cc1	Pf Dd2 growth 1µM
COc1ccccc1C(=O)Nc1ccc(C(O)[C@H]2COCC(=O)N2)cc1 (some centres not stated)	none
CC(C)(C)CC(=O)N1CCn2c(nnc2[C@@H]2C[C@@H](O)CN2Cc2ccccc2)C1	none
CC(=O)Nc1cccc(-c2ncc3c(n2)OCCN(Cc2ccc(F)cc2F)C3=O)c1	Pf Dd2 growth 13µM
CC1=C[C@@H](CN2CCOCC2)[C@H](C(C)C)C[C@H]1Cc1nnc(-c2ccccc2)o1	none
COC(C(=O)N1CC(=O)N(Cc2cccnc2)CC(OCc2ccccc2)C1)c1ccccc1 (configuration not stated)	none
CCC(Nc1ccc(-c2nc(-c3ccccn3)no2)cc1[N+](=O)[O-])c1ccccc1 (configuration not stated)	Pf Dd2 growth 3.5µM
COc1ccc(OCC(=O)N2CCN(C(=O)c3cc(OC)c(OC)c(OC)c3)CC2)cc1	none
O=C(NCc1ccc2c(c1)OCO2)c1ccc2c(c1)N(Cc1ccccc1)C(=O)c1ccccc1S2=O (configuration not stated)	none
CCOc1ccc(NC(=O)N2CCc3cc(OC)c(OC)cc3C2CNC(=O)NC(C)C)cc1 (configuration not stated)	none
Cc1ccccc1CN1C(=O)c2ccccc2S(=O)c2ccc(C(=O)N3CCOCC3)cc21 (configuration not stated)	none
CNC(=O)[C@H]1C[C@H](Oc2ccccc2)CN1C(=O)Nc1cccc(F)c1	none
O=C1NCCCCCN(S(=O)(=O)c2cccs2)[C@H]2CCCC[C@@H]12	none

Screening data: PubChem, National Center for Advancing Translational Sciences (NCATS)
